Reference: PubChem BioAssay
Activity calls are given as the source filed them.

What was measured:
[1] = optical density shifts of acrAB sulA E. coli – strain DRC41, OD650, 48 h, E. coli filamentation inducer project, primary screen (AID 1152); details: higher = more signal, called active from +8 up or from −8 down;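 note: E. coli MC1000 strain DRC41 lacking acrAB efflux pump and sulA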
[2] = probe aLefty1 binding on compound microarray – biochemical, small-molecule microarray, 635/667 nm fluorescence, primary screen (AID 1153); details: higher = more signal;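 note: score merges spot fluorescence with signal-to-noise ratio from the scanned slide images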
[3] = plasmodial surface anion channel blockers, osmotic lysis – cell-based, P. falciparum Indochina, OD700, 1 h, primary screen (AID 1154); details: P. falciparum Indochina infected RBC osmotic lysis, higher = more signal, called active from +8 up or from −8 down
[4] = plasmodial surface anion channel blockers, osmotic lysis – cell-based, P. falciparum Indochina, OD700, 2 h, primary screen (AID 1155);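 note: lysis reports solute entry through the parasite surface anion channel PSAC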; details: P. falciparum Indochina infected erythrocytes, higher = more signal, called active from +8 up or from −8 down
[5] = changes in parasitized red cell lysis, either direction – P. falciparum Indochina, OD700, 3 h, PSAC antagonist project, primary screen (AID 1156); details: P. falciparum-infected erythrocytes, osmotic lysis, higher = more signal, called active from +8 up or from −8 down
[6] = plasmodial surface anion channel blockers, osmotic lysis – cell-based, P. falciparum Indochina, OD700, 18 h, primary screen (AID 1157); details: P. falciparum Indochina infected erythrocytes, osmotic lysis OD700, 18 h; higher = more signal, called active from +8 up or from −8 down
[7] = S6 kinase pathway phospho-S6 level changes – cell-based, A549, cytoblot, luminescence, serum-stimulated, primary screen (AID 1158); details: 5 h, higher = more signal;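 note: serum-stimulated A549 lung adenocarcinoma cells; signal is phosphorylated S6 detected by cytoblot immunostaining with HRP secondary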
[8] = target: NADPH oxidase 2 (Homo sapiens) (UniProt P04839); assay: compounds shifting NOX2 Amplex Red fluorescence – cell-based, HEK293-NOX2, PMA-stimulated, NOX inhibitor project, primary screen (AID 1159); details: 45 min, higher = more signal, called active from +8 up or from −8 down; note: test concentration not given here
[9] = target: NADPH oxidase 4 (Homo sapiens) (UniProt Q9NPH5); assay: compounds shifting NOX4 Amplex Red fluorescence – cell-based, HEK293-NOX4, tetracycline-induced, NOX inhibitor project, primary screen (AID 1160); details: HEK293-NOX4, Amplex Red H2O2 fluorescence, 45 min; higher = more signal, called active from +8 up or from −8 down
[10] = target: NADPH oxidase 5 (Homo sapiens) (UniProt Q96PH1); assay: compounds shifting NOX5 Amplex Red fluorescence – cell-based, HEK293-NOX5, NOX inhibitor project, primary screen (AID 1161); details: HEK293-NOX5, ionomycin, 45 min, higher = more signal
[11] = compound effects on lung adenocarcinoma cell viability – A549, calcein-AM fluorescence, 48 h, basal, profiling panel (AID 1162); details: higher = more signal; note: test concentration not given here
[12] = compound effects on differentiated 3T3-L1 adipocyte viability – cell-based, 3T3-L1 adipocytes, calcein-AM fluorescence, 48 h, basal, profiling panel (AID 1163); details: 3T3-L1 adipocytes viability, higher = more signal; note: test concentration not given here
[13] = compound effects on hepatocellular carcinoma cell viability – HepG2, calcein-AM fluorescence, 48 h, basal, profiling panel (AID 1164); details: higher = more signal; note: test concentration not given here
[14] = compound effects on multiple myeloma cell viability – MM1S, calcein-AM fluorescence, 48 h, basal, profiling panel (AID 1165); details: higher = more signal;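 note: viability of MM1S multiple myeloma cells under basal unstimulated conditions; test concentration not given here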
[15] = calcein-AM signal in unstimulated myeloma cells – cell-based, calcein-AM fluorescence, 48 h, PK04 Diversity Set, profiling panel (AID 1166); details: RPMI8226 myeloma viability, higher = more signal;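 note: cells grown under basal conditions without added stimulus; test concentration not given here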
[16] = JC-1 mitochondrial signal, unstimulated HepG2 cells – cell-based, JC-1 fluorescence, 24 h, 100 nL compound, profiling panel (AID 1167); details: HepG2 mitochondrial potential, higher = more signal; note: test concentration not given here
[17] = JC-1 mitochondrial signal, unstimulated adipocytes – cell-based, JC-1 fluorescence, 3T3-L1 adipocytes, 24 h, 100 nL compound, profiling panel (AID 1168); details: JC-1 mitochondrial fluorescence, higher = more signal, called active from +8 up or from −8 down; note: test concentration not given here
[18] = JC-1 mitochondrial signal, unstimulated myeloma cells – cell-based, JC-1 fluorescence, RPMI8226, 24 h, 100 nL compound, profiling panel (AID 1169); details: JC-1 mitochondrial potential fluorescence, higher = more signal; note: test concentration not given here
[19] = JC-1 mitochondrial signal, unstimulated MM1S myeloma – cell-based, JC-1 fluorescence, 24 h, 100 nL compound, profiling panel (AID 1170); details: MM1S mitochondrial potential, higher = more signal; note: test concentration not given here
[20] = resazurin metabolic signal in A549 cells – cell-based, resazurin fluorescence, 24 h, PK04 Diversity Set, profiling panel (AID 1171); details: A549 viability, higher = more signal, called active from +8 up or from −8 down; note: test concentration not given here

Sequence of NADPH oxidase 2 (Homo sapiens) (P04839 whole entry, looked up): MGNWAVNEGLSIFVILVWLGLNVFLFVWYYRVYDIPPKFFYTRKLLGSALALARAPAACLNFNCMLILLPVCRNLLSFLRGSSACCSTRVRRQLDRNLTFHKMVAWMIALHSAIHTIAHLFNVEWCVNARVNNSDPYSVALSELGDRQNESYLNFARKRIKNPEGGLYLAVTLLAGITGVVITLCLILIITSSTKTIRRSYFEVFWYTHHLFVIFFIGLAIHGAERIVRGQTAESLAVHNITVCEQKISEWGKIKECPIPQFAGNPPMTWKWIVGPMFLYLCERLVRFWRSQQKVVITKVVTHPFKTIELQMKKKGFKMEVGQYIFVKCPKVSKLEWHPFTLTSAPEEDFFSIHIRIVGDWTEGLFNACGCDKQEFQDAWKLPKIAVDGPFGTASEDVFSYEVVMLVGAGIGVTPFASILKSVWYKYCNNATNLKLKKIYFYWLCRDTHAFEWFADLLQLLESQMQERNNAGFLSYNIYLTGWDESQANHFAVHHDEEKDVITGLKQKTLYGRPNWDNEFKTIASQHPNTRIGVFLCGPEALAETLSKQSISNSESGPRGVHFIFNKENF
Sequence of NADPH oxidase 4 (Homo sapiens) (Q9NPH5 whole entry, looked up): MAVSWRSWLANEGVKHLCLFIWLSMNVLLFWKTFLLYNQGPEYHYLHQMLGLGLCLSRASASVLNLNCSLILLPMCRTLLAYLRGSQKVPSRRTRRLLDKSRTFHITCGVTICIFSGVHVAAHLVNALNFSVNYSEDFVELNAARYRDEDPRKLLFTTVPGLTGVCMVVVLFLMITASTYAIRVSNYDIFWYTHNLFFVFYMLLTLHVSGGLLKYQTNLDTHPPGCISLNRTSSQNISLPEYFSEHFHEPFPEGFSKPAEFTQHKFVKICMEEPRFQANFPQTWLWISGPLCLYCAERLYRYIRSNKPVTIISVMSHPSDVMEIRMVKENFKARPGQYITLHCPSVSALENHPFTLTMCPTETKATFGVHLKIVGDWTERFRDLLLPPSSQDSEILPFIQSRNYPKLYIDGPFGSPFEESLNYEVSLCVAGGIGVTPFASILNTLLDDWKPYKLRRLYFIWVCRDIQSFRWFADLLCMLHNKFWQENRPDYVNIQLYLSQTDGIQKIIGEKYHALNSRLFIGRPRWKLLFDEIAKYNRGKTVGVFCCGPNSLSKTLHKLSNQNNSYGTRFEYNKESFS
Sequence of NADPH oxidase 5 (Homo sapiens) (Q96PH1 whole entry, looked up): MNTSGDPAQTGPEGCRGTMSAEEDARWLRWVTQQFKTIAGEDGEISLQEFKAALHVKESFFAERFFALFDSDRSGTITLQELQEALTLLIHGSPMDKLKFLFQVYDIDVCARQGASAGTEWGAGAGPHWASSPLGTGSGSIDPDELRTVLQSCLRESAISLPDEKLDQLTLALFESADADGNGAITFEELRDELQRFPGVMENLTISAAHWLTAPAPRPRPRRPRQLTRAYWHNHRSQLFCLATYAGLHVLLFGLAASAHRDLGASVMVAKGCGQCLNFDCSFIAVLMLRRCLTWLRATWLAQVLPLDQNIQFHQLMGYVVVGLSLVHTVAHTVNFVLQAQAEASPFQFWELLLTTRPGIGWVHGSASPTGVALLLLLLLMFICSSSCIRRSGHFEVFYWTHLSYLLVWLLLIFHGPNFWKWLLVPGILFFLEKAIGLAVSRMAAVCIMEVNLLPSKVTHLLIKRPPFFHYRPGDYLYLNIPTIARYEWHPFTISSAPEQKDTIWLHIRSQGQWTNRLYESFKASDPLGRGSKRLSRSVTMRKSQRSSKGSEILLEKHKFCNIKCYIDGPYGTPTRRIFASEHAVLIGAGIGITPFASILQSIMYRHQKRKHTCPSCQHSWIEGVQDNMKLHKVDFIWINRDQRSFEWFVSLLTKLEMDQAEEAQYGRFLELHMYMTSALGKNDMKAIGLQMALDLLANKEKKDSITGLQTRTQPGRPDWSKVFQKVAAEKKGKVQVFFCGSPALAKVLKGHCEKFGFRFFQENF

SMILES: C=CC[C@@H]1C=C[C@H](ON=Cc2ccc(C(=O)N3[C@H](c4ccc(C)cc4)[C@@H](C)CC[C@H]3C(=O)OC)cc2)[C@@H](CO)O1
- z-score [1]: 0.69 (inactive)
- composite z-score [2]: -0.0945
- z-score [3]: 2.78 (inactive)
- z-score [4]: 0.852 (inactive)
- z-score [5]: -0.273 (inactive)
- z-score [6]: 0.637 (inactive)
- z-score [7]: -1.15
- z-score [8]: -0.428 (inactive)
- z-score [9]: 0.569 (inactive)
- z-score [10]: -0.0942
- z-score [11]: 0.319
- z-score [12]: -0.361
- z-score [13]: -0.431
- z-score [14]: -0.581
- z-score [15]: -1.4
- z-score [16]: -1.67
- z-score [17]: -0.0052 (inactive)
- z-score [18]: 0.634
- z-score [19]: -0.434
- z-score [20]: -0.299 (inactive)

SMILES: CC(=O)OC[C@H]1O[C@@H](ON=C[C@@H](C)[C@H](OCc2ccccc2)C(C)C)[C@H](OC(C)=O)[C@@H](OC(C)=O)[C@@H]1OC(C)=O
- z-score [1]: 0.319 (inactive)
- composite z-score [2]: 0.113
- z-score [3]: 0.857 (inactive)
- z-score [4]: 0.536 (inactive)
- z-score [5]: 1.04 (inactive)
- z-score [6]: 0.22 (inactive)
- z-score [7]: 0.761
- z-score [8]: -0.72 (inactive)
- z-score [9]: 0.404 (inactive)
- z-score [10]: -0.856
- z-score [11]: 0.605
- z-score [12]: -0.466
- z-score [13]: 0.471
- z-score [14]: 0.614
- z-score [15]: 0.048
- z-score [16]: -0.148
- z-score [17]: 0.0097 (inactive)
- z-score [18]: 0.386
- z-score [19]: -0.863
- z-score [20]: -1.23 (inactive)

SMILES: COCCOC(=O)N1C(=O)[C@@]2(c3cc(C#CCNC(N)=O)ccc31)[C@H](c1ccccc1OCCO)N1[C@H](c3ccccc3)[C@H](c3ccccc3)OC(=O)[C@H]1[C@@H]2C(=O)N1CCN(c2ncccn2)CC1
- z-score [1]: 0.981 (inactive)
- composite z-score [2]: 0.15
- z-score [3]: 2.11 (inactive)
- z-score [4]: -0.313 (inactive)
- z-score [5]: 0.793 (inactive)
- z-score [6]: -2.06 (inactive)
- z-score [7]: 2.82
- z-score [8]: 1.63 (inactive)
- z-score [9]: 1.09 (inactive)
- z-score [10]: -0.814
- z-score [11]: 0.0249
- z-score [12]: 0.457
- z-score [13]: 1.37
- z-score [14]: 0.541
- z-score [15]: 1.12
- z-score [16]: -1.76
- z-score [17]: 0.856 (inactive)
- z-score [18]: -0.847
- z-score [19]: -0.859
- z-score [20]: -1.27 (inactive)

SMILES: CN1C(=O)C2C=CC(C(O)c3ccc(I)cc3)N(NC(=O)OC(C)(C)C)C2C1=O (stereo not given)
- z-score [1]: -1.55 (inactive)
- composite z-score [2]: 0.317
- z-score [3]: 0.365 (inactive)
- z-score [4]: 0.214 (inactive)
- z-score [5]: -0.43 (inactive)
- z-score [6]: 1 (inactive)
- z-score [7]: -1.09
- z-score [8]: -1.01 (inactive)
- z-score [9]: -0.982 (inactive)
- z-score [10]: -0.411
- z-score [11]: -0.872
- z-score [12]: -0.692
- z-score [13]: -1.28
- z-score [14]: -0.0342
- z-score [15]: -0.297
- z-score [16]: -1.56
- z-score [17]: -0.474 (inactive)
- z-score [18]: -0.698
- z-score [19]: 0.804
- z-score [20]: -0.312 (inactive)

SMILES: CCCC=C(CCC)[C@@H](NC(=O)c1ccc(-c2ccccc2)cc1)c1ccc(C(=O)OC)cc1
- z-score [1]: -1.23 (inactive)
- composite z-score [2]: 0.547
- z-score [3]: 0.626 (inactive)
- z-score [4]: 0.453 (inactive)
- z-score [5]: -0.104 (inactive)
- z-score [6]: 0.987 (inactive)
- z-score [7]: 0.692
- z-score [8]: -0.0895 (inactive)
- z-score [9]: 1.13 (inactive)
- z-score [10]: 1.81
- z-score [11]: -1.34
- z-score [12]: -1.51
- z-score [13]: -0.166
- z-score [14]: -0.116
- z-score [15]: -1.62
- z-score [16]: -3.18
- z-score [17]: 0.393 (inactive)
- z-score [18]: -0.834
- z-score [19]: -1.29
- z-score [20]: 0.747 (inactive)

SMILES: CC=CC1=C(CO)[C@H](O)[C@H]2O[C@H]2[C@H]1O
- z-score [1]: -0.147 (inactive)
- composite z-score [2]: -0.45
- z-score [3]: -0.528 (inactive)
- z-score [4]: -0.52 (inactive)
- z-score [5]: -0.382 (inactive)
- z-score [6]: -0.342 (inactive)
- z-score [7]: 0.318
- z-score [8]: 1.94 (inactive)
- z-score [9]: -1.82 (inactive)
- z-score [10]: -0.768
- z-score [11]: -0.286
- z-score [12]: 0.292
- z-score [13]: -0.408
- z-score [14]: 0.0314
- z-score [15]: -0.054
- z-score [16]: -0.722
- z-score [17]: 0.382 (inactive)
- z-score [18]: 0.635
- z-score [19]: 0.677
- z-score [20]: -0.482 (inactive)

SMILES: C=COC[C@H]1CN2[C@@H](CC[C@@H](C)[C@@H]2c2ccc(Br)cc2)C(=O)O1
- z-score [1]: -1.63 (inactive)
- composite z-score [2]: 0.0402
- z-score [3]: -0.591 (inactive)
- z-score [4]: -2.06 (inactive)
- z-score [5]: -0.655 (inactive)
- z-score [6]: -1.99 (inactive)
- z-score [7]: 1.54
- z-score [8]: -0.427 (inactive)
- z-score [9]: 0.102 (inactive)
- z-score [10]: 0.574
- z-score [11]: 0.197
- z-score [12]: 0.34
- z-score [13]: 1.3
- z-score [14]: 0.48
- z-score [15]: -0.228
- z-score [16]: 0.244
- z-score [17]: 1.39 (inactive)
- z-score [18]: -0.56
- z-score [19]: 0.252
- z-score [20]: -0.0242 (inactive)

SMILES: CC(C)C[C@@H]1NC(=O)[C@H]2C[C@@H](C(=O)NCCCCCCN(C)C)[C@@H](c3cccc(OCCO)c3)N2C1=O
- z-score [1]: -0.054 (inactive)
- composite z-score [2]: 0.0816
- z-score [3]: 4.3 (inactive)
- z-score [4]: 0.594 (inactive)
- z-score [5]: 1.04 (inactive)
- z-score [6]: 0.154 (inactive)
- z-score [7]: 0.0695
- z-score [8]: 1.77 (inactive)
- z-score [9]: 1.07 (inactive)
- z-score [10]: 1.84
- z-score [11]: -1.26
- z-score [12]: 0.88
- z-score [13]: -0.278
- z-score [14]: 0.303
- z-score [15]: 0.651
- z-score [16]: -1.09
- z-score [17]: -0.481 (inactive)
- z-score [18]: -0.0673
- z-score [19]: -0.0169
- z-score [20]: -0.21 (inactive)

SMILES: CO[C@H]1COC(=O)[C@@H]2CCCN2C(=O)[C@@H](C)COC(=O)CC=C[C@@H]1C
- z-score [1]: 0.737 (inactive)
- composite z-score [2]: -0.198
- z-score [3]: 0.464 (inactive)
- z-score [4]: 0.279 (inactive)
- z-score [5]: 0.61 (inactive)
- z-score [6]: 0.27 (inactive)
- z-score [7]: -0.552
- z-score [8]: -0.281 (inactive)
- z-score [9]: 0.0546 (inactive)
- z-score [10]: -0.48
- z-score [11]: 0.12
- z-score [12]: -0.142
- z-score [13]: -0.364
- z-score [14]: -0.122
- z-score [15]: 0.358
- z-score [16]: 0.00983
- z-score [17]: -0.418 (inactive)
- z-score [18]: 0.604
- z-score [19]: 0.0689
- z-score [20]: 0.314 (inactive)
